One assay deals with HeLa. Kind of assay: Primary qHTS to identify gynecologic anti-cancer compounds using libraries of approved drugs and bioactive compounds (AID 1345084). Note: nearly all actives have a fitted effect of over 55% in size. To be noted: Gynecologic cancer cell panel viability, ATPlite luminescence, 48 h; series mostly up to 57.5 µM. A digest of the protocol: (§1)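 ATP-based viability (ATPlite), 1,000 cells/well, 16 h pre-incubation, 48 h compound at 37 C, 5% CO2, 15 min RT before read.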

The next assay deals with Hek293T. Described as above. To be noted: Gynecologic cancer cell panel viability, ATPlite luminescence, 48 h, control line for the selectivity index; series mostly up to 57.5 µM. A digest of the protocol:
as §1

In another assay the test system is JEG-3. The description is as above. To be noted: Gynecologic cancer cell panel viability, ATPlite luminescence, 48 h; series mostly up to 57.5 µM. A digest of the protocol: as §1
A further assay deals with OV90. The description is as above. To be noted: Gynecologic cancer cell panel viability, ATPlite luminescence, 48 h; series mostly up to 57.5 µM. The method in brief: as §1
A further assay relates to PA-1. The description is as above. To be noted: Gynecologic cancer cell panel viability, ATPlite luminescence, 48 h; series mostly up to 57.5 µM. The method in brief:
as §1

Another assay concerns Tov-21-G. The description is as above. To be noted: Gynecologic cancer cell panel viability, ATPlite luminescence, 48 h; series mostly up to 57.5 µM. A digest of the protocol:
as §1

The test system of another assay is Tov112D. Described as above. The settings on record: Gynecologic cancer cell panel viability, ATPlite luminescence, 48 h; series mostly up to 57.5 µM. A digest of the protocol:
as §1

Assay [1] in a line: Drug repurposing screens with cells derived from glioblastoma tumor samples (AID 1345199). Note: nearly all actives have a fitted effect of over 40% in size. To be noted: GBM patient neurospheres viability, ATP luminescence, 48 h. A digest of the protocol:
(§2)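 Primary testing used CD133+ neurospheres from four GBM patients, seven concentrations, 48 h exposure and ATP-based viability; confirmation added three slower-growing patient lines.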

The test system of the next assay is SKOV3. Kind of assay: Primary qHTS to identify gynecologic anti-cancer compounds using libraries of approved drugs and bioactive compounds (AID 1345084). Note: nearly all actives have a fitted effect of over 55% in size. The settings on record: Gynecologic cancer cell panel viability, ATPlite luminescence, 48 h; series mostly up to 57.5 µM. The method in brief: as §1
A further assay relates to astro. Kind of assay: Drug repurposing screens with cells derived from glioblastoma tumor samples (AID 1345199). Note: nearly all actives have a fitted effect of over 40% in size. The settings on record: viability, ATP luminescence, 48 h; series mostly up to 45.9 µM. The method in brief:
as §2

Setting [2] is: at 45.9 µM (top of the series), tumour line B.
Where [3] appears, read: at 45.9 µM (top of the series), tumour line D.
Setting [4] is: at 46.1 µM (top of the series), tumour line C.

Results filed as inconclusive are left out. A number with no mark means an inactive call. Active and inactive are the calls of the source. Calls come from the whole dose curve; as a rule, active = well fitted curve in the direction sought with a large enough effect; inconclusive = small, poorly fitted or top-dose-only effect, or another doubt; inactive = no such curve, though single readings can be large; an effect the other way counts as inactive or inconclusive.
% is set by controls: 0 for no effect and ±100 for the full control effect; potency is the fitted concentration of half-maximal effect.

Take `CC(C)(C)NC(=O)[C@@H]1CN(Cc2cccnc2)CCN1C[C@@H](O)C[C@@H](Cc1ccccc1)C(=O)N[C@H]1c2ccccc2C[C@H]1O`: the Potency result with HeLa, with Hek293T, with JEG-3, in the assay with OV90, with PA-1 and with Tov-21-G was “inactive” in each case. Moreover, the Potency result in the assay with Tov112D was “inactive”.
With `CCN1CCC[C@H]1CNC(=O)c1c(OC)ccc(Br)c1OC`, the Potency entry in the assay on HeLa, in the assay with Hek293T, with JEG-3, in the assay with OV90, in the assay with PA-1 and with Tov-21-G was “inactive” each time. For the same compound, in the assay with Tov112D, the Potency result is “inactive”. Also, the figures for the activity, negative = cell killing in assay [1] (setting [2]), in [1] (setting [3]) and in assay [1] (setting [4]) were -5.99%, -23.8% and -7.43%, respectively.
As to `O=S1(=O)c2cccc3cccc(c23)N1CCCN1CCN(c2ccc(F)cc2)CC1`, the Potency entry in the assay with HeLa, with Hek293T, in the assay with JEG-3, in the assay on OV90, in the assay with PA-1 and in the assay with SKOV3 was “inactive” throughout. Moreover, the Potency result in the assay on Tov-21-G, in the assay with Tov112D and in the assay with astro was “inactive” each time. In addition, the activity, negative = cell killing in assay [1] (setting [2]) is -28.9%. For the same compound, the Potency in [1] (tumour line A) was 12.6 µM (active).
`CCCSS/C(CCO)=C(\C)N(C=O)Cc1cnc(C)nc1N`: the Potency entry in the assay on HeLa, in the assay with Hek293T, with JEG-3, in the assay on OV90, in the assay with PA-1 and in the assay on SKOV3 was “inactive” each time. The Potency result with Tov-21-G and in the assay on Tov112D was “inactive” each time. In addition, in assay [1] (setting [4]), the activity, negative = cell killing was -24.8%. Moreover, in the assay on astro, the Potency is 22.4 µM (active).
As to `CCN(CCCc1ccccc1)CCCc1ccccc1`, the Potency entry with HeLa, with Hek293T, in the assay on JEG-3, in the assay on PA-1, in the assay with SKOV3 and in the assay with Tov-21-G was “inactive” in each case. For the same compound, the Potency entry in the assay with Tov112D and in the assay on astro was “inactive” throughout. In addition, the Potency in the assay with OV90 was 28.2 µM (active); in [1] (tumour line A), 5.01 µM (active). For the same compound, the activity, negative = cell killing in assay [1] (at 20 µM (top of the series), tumour line C) was -18.9%; in [1] (at 21.2 µM (top of the series), tumour line B), 2.05%.
Turning to `COc1cc2c(cc1OC)C(C(C(=O)N(CCc1ccc(OC)c(OC)c1OC)CCc1ccc(OC)c(OC)c1OC)c1ccccc1)=NCC2` (stereo unspecified), the Potency result in the assay with HeLa, with Hek293T, with JEG-3, with OV90, with PA-1 and with SKOV3 was “inactive” in each case. Besides, the Potency result in the assay with Tov-21-G, in the assay with Tov112D and in the assay on astro was “inactive” each time.
Turning to `Cc1cc(O)c(C(C)C)cc1Cl`, the Potency result in the assay with HeLa, in the assay on Hek293T, in the assay with JEG-3, in the assay on OV90, in the assay on PA-1 and with SKOV3 was “inactive” throughout. The Potency entry in the assay on Tov-21-G, in the assay with Tov112D and with astro was “inactive” each time. Further, the activity, negative = cell killing in assay [1] (setting [2]) is -5.69%; in assay [1] (setting [3]), -7.04%; in assay [1] (setting [4]) it was 8.96%.
`CC(Cc1cccc(C(F)(F)F)c1)NCCOC(=O)c1ccccc1` (stereo unspecified): the Potency entry with HeLa, in the assay with Hek293T, in the assay with JEG-3, with OV90, in the assay with PA-1 and with SKOV3 was “inactive” in each case. The Potency result in the assay with Tov-21-G, with Tov112D and in the assay on astro was “inactive” each time.
Turning to `CC(CCc1ccccc1)NCC(O)c1ccc(O)c(C(N)=O)c1` (stereo unspecified), the Potency result with HeLa, in the assay on Hek293T, in the assay with JEG-3, in the assay with OV90, in the assay on PA-1 and in the assay on SKOV3 was “inactive” in each case. For the same compound, the Potency entry in the assay with Tov112D and in the assay on astro was “inactive” each time. The results for the activity, negative = cell killing in [1] (setting [2]), in assay [1] (setting [3]) and in assay [1] (setting [4]) were -24.2%, -11.2% and -24%, respectively.
Consider `Cc1c(C)n(Cc2ccccc2)c2ccc(C(=O)OCCN(C)C)cc12`, for which the Potency result with HeLa, in the assay on Hek293T, with JEG-3, with OV90, in the assay on Tov-21-G and in the assay on Tov112D was “inactive” in each case. Also, the activity, negative = cell killing in assay [1] (setting [4]) is -16.7%. Moreover, the Potency is 11.2 µM (active) in assay [1] (tumour line A) and 10 µM (active) in assay [1] (tumour line D).
With `O=C(Nc1ccc(Oc2ccc(Cl)cc2)c(Cl)c1)c1cc(I)cc(I)c1O`, the Potency result with HeLa, in the assay with Hek293T, in the assay on JEG-3, in the assay with PA-1, in the assay with SKOV3 and in the assay on Tov-21-G was “inactive” in each case. The Potency entry in the assay on Tov112D is “inactive”.
Consider `CC(C)(C)CC(C)(C)c1ccc(OCCOCC[N+](C)(C)Cc2ccccc2)cc1`, for which the Potency result in the assay with HeLa, in the assay with Hek293T, in the assay with JEG-3 and in the assay on Tov112D was “inactive” throughout. Moreover, the Potency in the assay with PA-1 is 14.1 µM (active); with SKOV3, 12.6 µM (active); in the assay on astro it was 20 µM (active).
Turning to `CO/N=C1\CN(c2nc3c(cc2F)c(=O)c(C(=O)O)cn3C2CC2)CC1CN` (stereo unspecified), the Potency entry in the assay with HeLa, with Hek293T, in the assay with JEG-3, in the assay on OV90, with SKOV3 and with Tov-21-G was “inactive” throughout. The Potency result in the assay with Tov112D and in the assay on astro was “inactive” throughout. Also, the figures for the activity, negative = cell killing in assay [1] (setting [2]), in [1] (setting [3]) and in assay [1] (setting [4]) were -0.703%, -7.84% and 13.8%, respectively.
In the case of `COc1ccc(/C=C/C(=O)c2ccc(OC)cc2OC)cc1`, the Potency result in the assay with HeLa, with Hek293T, with JEG-3, with Tov-21-G and in the assay with Tov112D was “inactive” throughout. For the same compound, the Potency with SKOV3 was 2.24 µM (active); in assay [1] (tumour line A) it was 35.5 µM (active); in assay [1] (tumour line D), 12.6 µM (active). The activity, negative = cell killing in assay [1] (setting [4]) was -59.7%.
In the case of `COc1cccc(CCc2ccccc2OCC(CN(C)C)OC(=O)CCC(=O)O)c1` (stereo unspecified), the Potency result in the assay on HeLa, in the assay with Hek293T, in the assay on JEG-3, in the assay on PA-1, in the assay on SKOV3 and in the assay with Tov-21-G was “inactive” each time. In the assay with Tov112D, the Potency result is “inactive”.
